The whole screen tested about 360,000 compounds, of which about 3,700 (1%) were called active. About 2% were inconclusive and are not listed. The sample holds actives, similar compounds and a random draw of the others, so the mix is not that of the screen.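 The calls were made as follows: active = normalized GFP-positive differentiation at or above the plate's own cutoff, the solvent-only control mean plus 3 SD; inconclusive = no clear call, values can overlap the other calls; inactive = the rest.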

This test in a line: induction of myeloid progenitor differentiation, primary screen, cell-based, flow cytometry, MLPCN library (AID 624256).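 As to GFP+ MAC1+ double positive: cells exposed to compound for four days before flow analysis.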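 As to normalized GFP-positive differentiation: cells exposed to compound for four days before flow analysis; 0% = DMSO wells and 100% = fulvestrant positive control at 5 µM.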 As to conditions: ER-HoxA9 myeloid progenitors, lysozyme-GFP differentiation, at 10 µM; GFP+ MAC1+ double positive: measured here: differentiation confirmed by MAC1 staining, stronger effect = higher value; normalized GFP-positive differentiation: stronger effect = higher value.
On to `C[C@@H]1CN([C@@H](C)CO)C(=O)c2cc(NC(=O)C3CC3)ccc2O[C@H]1CN(C)C`, for which the GFP+ MAC1+ double positive came out at 1.9% and the compound was classed as inactive.
For `CCOC(=O)[C@]12CCCC=C1N(CCC1=CCCCC1)C(=O)[C@H](CC(=O)N1CCN(C(=O)c3ccco3)CC1)C2`, the GFP+ MAC1+ double positive is 2.3% and the compound was called inactive.
Take `Cc1ccc(C2=CSC3=NS(=O)(=O)CCN23)cc1C`: the GFP+ MAC1+ double positive is 4.9% and the normalized GFP-positive differentiation was 25% (active).
As for `O=C(NCc1ccccc1Cl)C1CCCN1S(=O)(=O)c1ccc(F)cc1` (centres undefined), the GFP+ MAC1+ double positive is 0.6% and the compound was called inactive.
`CC(CNC(=O)c1ccc(Br)o1)NC(=O)c1ccc(Br)o1` (centres undefined): the GFP+ MAC1+ double positive was 4.1% and the result was inactive.
As to `Cc1cc2nc(-c3ccc(Cl)cc3)c(Cc3cccc(F)c3)n2c(C)c1Br`, the GFP+ MAC1+ double positive was found to be 1.3% and the call was inactive.
As to `Cc1ccc(S(=O)(=O)N2CCN(c3ccccc3)CC2)cc1C`, the GFP+ MAC1+ double positive stood at 0.5% and the call was inactive.
For `COC(=O)c1ccc2nc(-c3ccc(OC)c(OC)c3)c(Cc3ccccc3)n2c1` the same measures were 0.7% and “inactive”.
Turning to `O=C(Cc1c(O)c2ccccc2[nH]c1=O)NCc1ccccc1`, the GFP+ MAC1+ double positive is 0.1% and the compound was classed as inactive.
`Cc1ccc(NC(=O)[C@H](Cc2ccccc2)NC(=O)CC[C@H]2O[C@@H](n3ccc(=O)[nH]c3=O)[C@H](O)[C@@H]2O)cc1C`: the GFP+ MAC1+ double positive was determined as 0.8% and the compound was classed as inactive.
For `C=CCC[C@@H](CCCCC)OC(=O)/C=C/[C@@H](O)[C@H](O)C[C@H](O)CC=C` the same measures were 0.4% and “inactive”.
For `Nc1nc2cc(Cl)ccc2n1N` the same measures were 1.5% and “inactive”.
In the case of `COc1ccc(-c2cc(NC=O)c3ncc(-c4ccccc4)n3c2)cc1OC`, the GFP+ MAC1+ double positive turned out to be 3.3% and the result was inactive.
For the compound `CC(C)C[C@H]1CNC(=S)N1C[C@H]1CCCN1C[C@H](Cc1ccc(O)cc1)N1C[C@H](Cc2ccc(O)cc2)N(CC2CCCCC2)C1=S`, the GFP+ MAC1+ double positive was determined as 1.3% and the compound was classed as inactive.
For `CC1(C(=O)NCc2ccccc2)CSCC(=O)N1CCCN1CCOCC1` (centres undefined) the same measures were 4% and “inactive”.
As to `CC1(C(=O)NCc2ccccc2)CSCC(=O)N1CCCn1ccnc1` (centres undefined), the GFP+ MAC1+ double positive stood at 4.4% and the compound was called inactive.
For `COC(=O)CCCCC1=CCC2C(=O)C=C(O)C2C1` (centres undefined) the same measures were 1.6% and “inactive”.
As for `N#C/C(=C/c1ccc(N2CCOCC2)o1)C(=O)N1CCOCC1`, the GFP+ MAC1+ double positive came out at 0.4% and the call was inactive.
Take `CCN(CC)c1ccc([N+](=O)[O-])cc1C(=O)O`: the GFP+ MAC1+ double positive came to 0.9% and the call was inactive.
`CN(C)CCCOc1ccc(-c2ccc3nccn3c2)cn1`: the GFP+ MAC1+ double positive is 0.4% and the call was inactive.
As for `CCOc1ncccc1C(=O)NCCc1ccc(OC)cc1`, the GFP+ MAC1+ double positive was 0.2% and the outcome was inactive.
For `CCOC(=O)[C@]12CCC=C1N(Cc1ccco1)C(=O)[C@H](CC(=O)NCc1cccc(C(F)(F)F)c1)C2`, the GFP+ MAC1+ double positive was 1.6% and the compound was called inactive.
`Cc1ccc(-n2c(SCC(=O)Nc3ncc(Cl)cc3Cl)nc3ccccc32)cc1`: the GFP+ MAC1+ double positive was found to be 11.5% and the normalized GFP-positive differentiation is 162% (active).
As for `CCCCN(C=O)c1c(CC)nc2c(OCCC3CCCCC3)cccn12`, the GFP+ MAC1+ double positive is 0.7% and the call was inactive.
For `CC(C)C1C(=O)N(Cc2cn(CCC3OCCO3)nn2)CCS(=O)(=O)N1Cc1ccc(-c2ccccc2C(F)(F)F)cc1` (centres undefined) the same measures were 1.5% and “inactive”.
On to `Nc1nc(Nc2ccccc2F)nc(NC2CCCCC2)c1[N+](=O)[O-]`, for which the GFP+ MAC1+ double positive came to 5.3% and the normalized GFP-positive differentiation was 25.3% (active).
`CCS(=O)(=O)c1ccc(-c2cccc(NC(=O)c3ccc(Br)o3)c2)nn1`: the GFP+ MAC1+ double positive came out at 1.2% and the normalized GFP-positive differentiation is 11.8% (active).
Regarding `COC(=O)Cc1c(-c2[nH]c3ccccc3c2CC(=O)OC)[nH]c2ccccc12`, the GFP+ MAC1+ double positive stood at 17.1% and the normalized GFP-positive differentiation was 207% (active).
`COc1ccc2nc(N3CCN(C(=O)c4ccc([N+](=O)[O-])o4)CC3)sc2c1`: the GFP+ MAC1+ double positive was found to be 7.3% and the normalized GFP-positive differentiation was 33.6% (active).
As for `CCc1nc2oc3ccccc3c(=O)c2c(=O)n1Cc1ccc(OC)cc1`, the GFP+ MAC1+ double positive is 3.7% and the normalized GFP-positive differentiation is 16.2% (active).
For the compound `Cc1cnc(C(=O)N2CCCC(N3CCN(c4ccccc4F)CC3)C2)cn1` (centres undefined), the GFP+ MAC1+ double positive came out at 6.8% and the outcome was inactive.
For `CCC1CCCCN1C(=O)CSc1nc(C)cc(C)n1` (centres undefined) the same measures were 1.8% and “inactive”.
On to `C[C@H]([C@@H](O)[C@@H](O)[C@@H](C)C(C)(C)C)[C@H]1CC[C@H]2C3CC[C@H]4C[C@H](OS(=O)(=O)O)[C@@H](OS(=O)(=O)O)C[C@]4(C)[C@H]3CC[C@]12C` (some centres undefined), for which the GFP+ MAC1+ double positive came out at 3.3% and the call was inactive.
For `COc1cc(OC)cc(-c2nc3ccccc3c(=O)n2NC(=O)c2cccnc2Cl)c1`, the GFP+ MAC1+ double positive was 0.9% and the result was inactive.
For `CCOP(=O)(OCC)C(Cc1ccccc1)N=C(c1ccccc1)c1ccccc1` (centres undefined) the same measures were 1% and “inactive”.
As to `COc1cc(C2CC(=O)c3cnc(NC(C)=O)nc3C2)cc(OC)c1OC` (centres undefined), the GFP+ MAC1+ double positive came out at 0.9% and the outcome was inactive.
Turning to `Cc1cc(NC(C)C)n2c(nc3ccccc32)c1C#N`, the GFP+ MAC1+ double positive came to 1% and the compound was called inactive.

Values taken from PubChem BioAssay AID624256 (NMMLSC, 2012).
